Results taken from PubChem BioAssay AID1159580 (chemical genetic matrix, 2015).
Screen size: about 5,500 compounds; about 2,000 (36%) were called active. Inconclusive results (about 18%) are left out. No stated cut-off is given here; in the data, active means normalized growth mostly below about 0.91 (no sharp cut-off); inconclusive means no clear call, values can overlap the other calls; inactive means mostly above about 0.92. This is one part of the list.

Assay: chemical genetic growth profiling, strain panel (AID 1159580);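 further: tested at 20 µM; growth read once vehicle control cultures reached saturation at 30 °C; 1 = growth at the plate median or of vehicle wells; lower values mean less growth of the strain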
Conditions: growth OD

Measured: normalized growth

CCCCOc1cc(C(=O)NCCN(CC)CC)c2ccccc2n1
inactive: S. cerevisiae deletion strains, locus YJR075W, strain HOC1, active compounds read low 0.999 | S. cerevisiae deletion strains, locus YKL009W, strain mrt4, active compounds read low 1 | S. cerevisiae deletion strains, locus YKL068W, active compounds read low 0.994 | S. cerevisiae deletion strains, locus YKL085W, strain MDH1 (second series), active compounds read low 0.989 | S. cerevisiae deletion strains, locus YKL085W, strain MDH1, active compounds read low 0.989 | S. cerevisiae deletion strains, locus YKL160W, strain elf1, active compounds read low 0.964 | S. cerevisiae deletion strains, locus YKR001C, strain vps1, active compounds read low 1.01 | S. cerevisiae deletion strains, locus YKR026C, strain gcn3, active compounds read low 0.962 | S. cerevisiae deletion strains, locus YKR091W, strain srl3, active compounds read low 0.973 | S. cerevisiae deletion strains, locus YLL001W, strain dnm1, active compounds read low 0.939 | S. cerevisiae deletion strains, locus YLL026W, active compounds read low 0.981 | S. cerevisiae deletion strains, locus YLL041C, strain sdh2, active compounds read low 0.956 | S. cerevisiae deletion strains, locus YLR027C, strain aat2, active compounds read low 0.97 | S. cerevisiae deletion strains, locus YLR039C, strain RIC1, active compounds read low 1.13 | S. cerevisiae deletion strains, locus YLR058C, strain SHM2, active compounds read low 1.01 | S. cerevisiae deletion strains, locus YLR102C, strain apc9, active compounds read low 0.99 | S. cerevisiae deletion strains, locus YLR113W, strain HOG1, active compounds read low 1.02 | S. cerevisiae deletion strains, locus YLR221C, strain rsa3, active compounds read low 1.02 | S. cerevisiae deletion strains, locus YLR258W, strain gsy2, active compounds read low 1 | S. cerevisiae deletion strains, locus YLR262C, strain YPT6 (second series), active compounds read low 0.956 | S. cerevisiae deletion strains, locus YLR262C, strain YPT6, active compounds read low 1.14 | S. cerevisiae deletion strains, locus YLR268W, strain sec22, active compounds read low 1 | S. cerevisiae deletion strains, locus YLR320W, strain mms22, active compounds read low 1.02 | S. cerevisiae deletion strains, locus YLR330W, strain CHS5, active compounds read low 1.01 | S. cerevisiae deletion strains, locus YLR342W, strain FKS1 (second series), active compounds read low 1.02 | S. cerevisiae deletion strains, locus YLR342W, strain FKS1, active compounds read low 0.957 | S. cerevisiae deletion strains, locus YLR357W, strain rsc2, active compounds read low 0.94 | S. cerevisiae deletion strains, locus YLR370C, strain arc18, active compounds read low 0.971 | S. cerevisiae deletion strains, locus YLR371W, strain rom2, active compounds read low 0.99 | S. cerevisiae deletion strains, locus YLR384C, strain iki3, active compounds read low 0.959 | S. cerevisiae deletion strains, locus YLR418C, strain cdc73, active compounds read low 0.984 | S. cerevisiae deletion strains, locus YML016C, strain PPZ1, active compounds read low 1.01 | S. cerevisiae deletion strains, locus YML032C, strain rad52, active compounds read low 0.989 | S. cerevisiae deletion strains, locus YML120C, strain ndi1, active compounds read low 0.969 | S. cerevisiae deletion strains, locus YML124C, strain tub3, active compounds read low 0.994 | S. cerevisiae deletion strains, locus YMR058W, strain fet3, active compounds read low 0.968 | S. cerevisiae deletion strains, locus YMR078C, strain ctf18, active compounds read low 0.991 | S. cerevisiae deletion strains, locus YMR125W, strain sto1, active compounds read low 0.931 | S. cerevisiae deletion strains, locus YMR129W, active compounds read low 0.982 | S. cerevisiae deletion strains, locus YMR205C, strain PFK2, active compounds read low 0.972 | S. cerevisiae deletion strains, locus YMR223W, strain ubp8, active compounds read low 0.987 | S. cerevisiae deletion strains, locus YMR231W, strain pep5, active compounds read low 0.96 | S. cerevisiae deletion strains, locus YMR263W, strain SAP30, active compounds read low 1 | S. cerevisiae deletion strains, locus YMR307W, strain GAS1, active compounds read low 1.1 | S. cerevisiae deletion strains, locus YNL067W, strain RPL9B, active compounds read low 0.995 | S. cerevisiae deletion strains, locus YNL071W, strain lat1, active compounds read low 0.985 | S. cerevisiae deletion strains, locus YNL128W, strain TEP1, active compounds read low 1 | S. cerevisiae deletion strains, locus YNL153C, strain GIM3, active compounds read low 0.994 | S. cerevisiae deletion strains, locus YNL183C, strain NPR1, active compounds read low 0.975 | S. cerevisiae deletion strains, locus YNL209W, strain ssb2, active compounds read low 0.985 | S. cerevisiae deletion strains, locus YNL233W, strain BNI4, active compounds read low 0.997 | S. cerevisiae deletion strains, locus YNL248C, strain rpa49, active compounds read low 0.979 | S. cerevisiae deletion strains, locus YNL250W, strain rad50, active compounds read low 0.996 | S. cerevisiae deletion strains, locus YNL271C, strain bni1, active compounds read low 0.991 | S. cerevisiae deletion strains, locus YNL298W, strain CLA4, active compounds read low 0.998 | S. cerevisiae deletion strains, locus YNL307C, strain MCK1, active compounds read low 0.984 | S. cerevisiae deletion strains, locus YNL322C, strain KRE1 (second series), active compounds read low 0.951 | S. cerevisiae deletion strains, locus YNL322C, strain KRE1, active compounds read low 1 | S. cerevisiae deletion strains, locus YNR049C, strain mso1, active compounds read low 0.967 | S. cerevisiae deletion strains, locus YNR052C, strain pop2, active compounds read low 0.985 | S. cerevisiae deletion strains, locus YOL012C, strain htz1 0.896 | S. cerevisiae deletion strains, locus YOL147C, strain pex11, active compounds read low 0.998 | S. cerevisiae deletion strains, locus YOR001W, strain rrp6, active compounds read low 0.935 | S. cerevisiae deletion strains, locus YOR061W, strain CKA2, active compounds read low 1.01 | S. cerevisiae deletion strains, locus YOR069W, strain VPS5, active compounds read low 1 | S. cerevisiae deletion strains, locus YOR070C, strain gyp1, active compounds read low 0.991 | S. cerevisiae deletion strains, locus YOR080W, strain dia2, active compounds read low 0.962 | S. cerevisiae deletion strains, locus YOR083W, strain WHI5, active compounds read low 0.967 | S. cerevisiae deletion strains, locus YOR106W, strain vam3, active compounds read low 0.966 | S. cerevisiae deletion strains, locus YOR136W, strain idh2, active compounds read low 0.998 | S. cerevisiae deletion strains, locus YOR144C, strain elg1, active compounds read low 0.992 | S. cerevisiae deletion strains, locus YOR184W, strain ser1, active compounds read low 0.995 | S. cerevisiae deletion strains, locus YOR231W, strain MKK1, active compounds read low 1.03 | S. cerevisiae deletion strains, locus YOR265W, strain rbl2, active compounds read low 0.976 | S. cerevisiae deletion strains, locus YOR270C, strain vph1, active compounds read low 0.933 | S. cerevisiae deletion strains, locus YOR290C, strain snf2, active compounds read low 0.977 | S. cerevisiae deletion strains, locus YOR316C, strain cot1, active compounds read low 0.996 | S. cerevisiae deletion strains, locus YPL051W, strain arl3, active compounds read low 0.989 | S. cerevisiae deletion strains, locus YPL055C, strain LGE1, active compounds read low 1.02 | S. cerevisiae deletion strains, locus YPL078C, strain atp4, active compounds read low 0.936 | S. cerevisiae deletion strains, locus YPL106C, strain sse1, active compounds read low 0.921 | S. cerevisiae deletion strains, locus YPL240C, strain hsp82, active compounds read low 0.962 | S. cerevisiae deletion strains, locus YPL256C, strain CLN2, active compounds read low 1.01 | S. cerevisiae deletion strains, locus YPR119W, strain clb2, active compounds read low 0.994 | S. cerevisiae deletion strains, locus YPR141C, strain kar3, active compounds read low 1 | S. cerevisiae deletion strains, locus YPR163C, strain tif3, active compounds read low 1 | S. cerevisiae deletion strains, locus YPR167C, strain met16, active compounds read low 0.986 | S. cerevisiae deletion strains, strain wtn01, active compounds read low 1.02 | S. cerevisiae strains, strain wild type, active compounds read low 1
